Source: PubChem BioAssay
Only some compounds are listed: those with a hit (about 19% of all), similar ones and a draw of the others.
HT1080 IDH1KD tx: kills HT-1080 cells with IDH1 knockdown. Potency, µM (doses to about 46.1 µM), for the others: top-dose activity, negative = toxicity, most hits filed as cytotoxic. 360,000 compounds, 2% hits. HT-1080 IDH1 knockdown viability, ATP luminescence, 48 h;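 note: 0% = DMSO wells and -100% = cell-free medium wells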
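Assay cells: HT-1080 with IDH1 knockdown, 750 per well, RPMI/5% FBS. Exposure: 48 h at 37 °C following 2 h pre-incubation. Read: CellTiter-Glo luminescence; fitted concentration-response, curve class assigned.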
DT40 TDP1 CPT: DT40-hTDP1 cell growth loss with CPT | 420,000 compounds, 12% hits | AID 686979 | chicken DT40 Tdp1-/-;hTDP1 cells + 20 nM CPT, ATP luminescence, 48 h | Potency, µM (highest dose often 46.2 µM), without a hit: at the highest dose activity change, negative = growth inhibition, actives largely listed as inhibitors; note: nearly all actives have a fitted effect of over 55% in size
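Cell growth measured by CellTiter-Glo luminescence after a minimum 48 h, 37 C compound exposure with 20 nM CPT in Tdp1-knockout DT40 cells stably expressing hTDP1, seeded 400/well; qHTS titration format.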
KB-3-1 tox: KB-3-1 parental cell cytotoxicity; AID 1347075; 400,000 compounds, 1.4% hits; KB-3-1 viability, CellTiter-Glo ATP luminescence, 72 h; Potency, µM (series often up to 46.1 µM), usual class: cytotoxic; note: nearly all actives have a fitted effect of over 60% in size
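Luminescent ATP read-out (CellTiter-Glo) measures survival of drug-naive KB-3-1 cells after 72 h compound exposure at 37 °C. Titration series was screened from lowest to highest concentration, with DMSO vehicle plates as background controls.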
HT1080NT lethal: kills 2HG-producing HT-1080-NT fibrosarcoma cells. 360,000 compounds, 1.6% hits. Potency, µM (top dose mostly 46.1 µM), without a hit: at the highest dose activity, negative = less viability, hits mostly cytotoxic. HT-1080-NT fibrosarcoma viability, CellTiter-Glo ATP luminescence, 48 h;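 note: NT is the 2HG producing partner of a matched IDH1 knockdown line; 0% = DMSO-treated cells and -100% = media-only wells without cells; nearly all actives have a fitted effect of over 55% in size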
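Fibrosarcoma NT cells, 750 per well in 5% FBS RPMI, were exposed to compound for 48 hours. Viability: CellTiter-Glo luminescence.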
KB-V1 MDR tox: kills drug-selected multidrug resistant KB-V1 cells | KB-V1 MDR cells viability, CellTiter-Glo, 72 h | 400,000 compounds, 3.4% hits | Potency, µM (highest dose often 46.1 µM), most hits filed as cytotoxic; note: nearly all actives have a fitted effect of over 60% in size
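KB-V1, DMEM (no phenol red) + 10% FBS; cpd pin-transferred, titration series; 72 h, 37 degrees C; CellTiter-Glo, luminescence. Data normalized, curve-fit.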
DT40 TDP1 no CPT: qHTS for Inhibitors of human tyrosyl-DNA phosphodiesterase 1 (TDP1): qHTS in cells in absence of CPT; DT40 Tdp1-/- hTDP1 cells, no CPT, ATP luminescence, 48 h; Potency, µM (top dose mostly 46.2 µM), inactives show at the top dose activity change, negative = growth inhibition, actives largely listed as inhibitors; 420,000 compounds, 15% hits; AID 686978, 2013; note: nearly all actives have a fitted effect of over 55% in size
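Chicken DT40 Tdp1-/- cells stably complemented with human TDP1 were seeded at 400 cells/well with DMSO in place of 20 nM camptothecin. After compound pinning, cells grew at least 48 hr at 37 °C; viability read by CellTiter-Glo luminescence.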
The depositor's hits bear a star; i = inactive; u = inconclusive; x = no result given; [ ] = dose if it differs, or a comment. Calls come from the whole dose curve; as a rule, active = well fitted curve in the direction sought with a large enough effect; inconclusive = small, poorly fitted or top-dose-only effect, or another doubt; inactive = no such curve, though single readings can be large; an effect the other way counts as inactive or inconclusive. Unless noted, % is set by controls: 0 for no effect and ±100 for the full control effect; potency is the fitted concentration of half-maximal effect.

SMILES	HT1080 IDH1KD tx	DT40 TDP1 CPT	KB-3-1 tox	HT1080NT lethal	KB-V1 MDR tox	DT40 TDP1 no CPT
COc1ccc(Cn2c(=O)[nH]c3cc(C(=O)N4CCN(c5cc(C)ccc5C)CC4)ccc3c2=O)cc1	x	u	i	x	i	u
Cc1ccc(N2CCN(c3cc(C)nc4c(-c5ccc(Cl)cc5)c(C)nn34)CC2C)cc1 (configuration not stated)	x	11%	x	x	x	0%
OC[C@H]1O[C@@H](n2cnc3c2NC=NC[C@H]3O)C[C@@H]1O	x	-13%	x	x	x	-17%
O=S(=O)(NCC(O)c1ccccc1)c1cc(Cl)sc1Cl (configuration not stated)	-3%	u	i	-5%	i	u
CCCN(CCC)CCCNC(=O)c1sc2nc3n(c(=O)c2c1C)CCC3	x	6%	i	x	i	-11%
COc1cccc(NC(=O)/C(C#N)=C/c2c(C)n(Cc3ccc(Cl)cc3)c3ccccc23)c1	x	-23%	i	x	i	u
CCCSc1ncc(Cl)c(C(=O)N2CCN(c3cccc(Cl)c3)CC2)n1	x	1.8µM*	x	x	x	u
Cc1cccc(N(C(=O)c2snc(C(N)=O)c2N)C(C(=O)NCc2ccccc2)c2ccncc2)c1 (configuration not stated)	u	0%	18µM*	18µM*	i	u
COC(=O)C1CCN(C(=O)Cn2nnc(-c3cccc(F)c3)n2)CC1	3%	-6%	i	12%	i	-13%
COc1ccc2nc(C)cc(Nc3ccc(N4CCOCC4)cc3)c2c1	11%[9.24 µM]	u	i	u	i	21µM*
CCOC(=O)C1=C(C)NC(SC)=C(C#N)C1CC(C)C (configuration not stated)	2.6µM*	3.7µM*	4.1µM*	1.8µM*	5.2µM*	3.7µM*
Nc1nc(CN2CCN(c3ccccc3F)CC2)nc(Nc2ccccc2)n1	-4%	23µM*	i	-10%	u	u
CCOc1ccc(N2CC(C(=O)NC3CCCCCC3)CC2=O)cc1 (configuration not stated)	4%	19%	i	1%	i	6%
CCOC(=O)c1c(-c2ccc(C)o2)csc1NC(=O)CN1CCN(CC)CC1	u	u	i	u	i	29µM*
Cc1cc(C)c2c(-n3cccc3)c(C(=O)NCCc3ccccc3)sc2n1	x	-26%	x	x	x	u
CC1(C)CC(=O)C=C(c2ccc(COC(=O)c3ccccc3)cc2)C1=O	-13%	-25%	i	-4%	i	u
CCCCN(C(=O)c1ccccc1OCc1ccc(F)cc1)c1c(N)n(CCC)c(=O)[nH]c1=O	-12%	18µM*	i	1%	u	u
Cc1c(/C=C(\C#N)C(=O)Nc2cccc(Cl)c2)c2ccccc2n1Cc1ccccc1	x	u	u	x	u	5.8µM*
CC(C)Cn1c(N)c(C(=O)COC(=O)[C@H](C)NC(=O)c2ccccc2Cl)c(=O)n(C)c1=O	-1%	u	i	-8%	i	-29%
COc1ccc(-c2cc3nc(-c4ccccc4)cc(N4CCN(C(=O)c5ccsc5)CC4)n3n2)cc1	-1%	7.3µM*	i	0%	i	5.2µM*
CCCCn1nnnc1C(c1ccccc1)N1CCN(c2ccc(C(F)(F)F)cn2)CC1 (configuration not stated)	u	u	u	-1%	u	18µM*
CC(=NCc1cccc(Cl)c1)c1nc(-c2ccco2)oc1O	-5%	-30%	5.8µM*	1%	i	u
OCCN1CCN(c2ncnc3c2ncn3[C@H]2CN(Cc3ccc(Cl)cc3)C[C@@H](CO)O2)CC1	1%	u	i	1%	i	-29%
COc1ccccc1OCC(=O)Nc1cc(Cl)ccc1N1CCCCC1	-6%	-23%	i	-8%	15µM*	-30%
CC1(C(=O)NC2CCCCC2)CCC(=O)N1CCOc1ccccc1 (configuration not stated)	4%	-1%	i	23%	i	-31%
SMILES	HT1080 IDH1KD tx	DT40 TDP1 CPT	KB-3-1 tox	HT1080NT lethal	KB-V1 MDR tox	DT40 TDP1 no CPT
CCN(CC)S(=O)(=O)c1ccc(Cl)c(C(=O)Nc2ccc(Cl)cc2[N+](=O)[O-])c1	0%	5.8µM*	i	-3%	4.1µM*	4.6µM*
CC(C)(C)C(=O)Nc1ccc(Cl)c(-c2nc3ccccc3[nH]2)c1	x	u	i	x	i	u
CCc1ccc(NC(=O)C(=O)NCCc2sc3nc(-c4ccc(OC)cc4)nn3c2C)cc1	x	-4%	x	x	x	-3%
Cc1ccc(S(=O)(=O)N2CCN(C(=O)COC(=O)CCOc3ccc(C(C)(C)C)cc3)CC2)cc1	-7%	12µM*	i	-5%	i	10µM*
CCOc1ccc(C[C@H]2NC(=O)CCSSC[C@@H](C(=O)N3CCC[C@H]3C(=O)N[C@@H](CCCN)C(=O)NCC(N)=O)NC(=O)[C@H](CC(N)=O)NC(=O)[C@H]([C@@H](C)O)NC(=O)[C@H]([C@@H](C)CC)NC2=O)cc1	x	0%	x	x	x	7%
CC(=O)C1C(=O)c2c(cccc2[N+](=O)[O-])C1=Nc1ccc(S(N)(=O)=O)cc1 (configuration not stated)	0%	18µM*	i	-2%	i	u
C=CC(=O)N1C/C(=C/c2ccc(F)cc2)C(=O)/C(=C\c2ccc(F)cc2)C1	2.9µM*	0.82µM*	u	u	i	-104%
CCCOc1cccc(C(=O)Nc2ccc3c(c2)OCCO3)c1	-5%	-71%	i	0%	i	23µM*
Cc1occc1-c1nnc(SCC(=O)Nc2ccccc2N2CCCCC2)n1C	0%	18µM*	u	-5%	u	18µM*
COc1ccc(C(C(=O)c2ccccc2)c2ccccc2)cc1 (configuration not stated)	-2%	-19%	u	-25%	u	u
Cc1ccc(NC(=O)Cn2c(=O)c3cc(Cl)ccc3n3nncc23)cc1	x	-2%	i	x	u	-26%
CCc1nc2c(OCc3ccc4c(c3)OCO4)cccn2c1N(C=O)Cc1ccc(OC)cc1	-4%	u	i	u	i	u
CCC1CCCCN1S(=O)(=O)c1ccc(N2CCCCS2(=O)=O)cc1 (configuration not stated)	x	u	i	x	i	u
COc1cccc(N(CC(=O)N2CCCC2)S(C)(=O)=O)c1	0%	-1%	i	5%	i	-9%
CC(=O)Nc1cc(C(=O)N2CCCC2)ccc1Sc1ccc(C)cc1	-2%	u	i	-1%	i	u
COc1cc(=O)n2c(c1C(=O)NC(C)c1ccco1)CCN(CC=C(C)C)CC2 (configuration not stated)	x	-12%	x	x	x	-5%
